Compound activity (PubChem BioAssay)
Most compounds without a hit are left out; they make up all but 22% or so of the library.
Pf growth 48h = P. falciparum growth inhibition at 48 hours (one generation); Potency, µM (highest dose often 28.7 µM), inactives show top-dose activity change, negative = inhibition, actives largely listed as inhibitors; 310,000 compounds, 5.9% hits; AID 504832; P. falciparum luciferase growth in erythrocytes, 48 h; also: potency is read from the fitted curve at half-maximal effect; % is scaled to controls: 0 for no effect and ±100 for the full control effect
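Luciferase-expressing P. falciparum in infected erythrocytes (2% hematocrit, 0.1% parasitemia final) in RPMI 1640/0.5% Albumax were exposed to compound for 48 hours at 37 C, 5% CO2; growth read as luminescence.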
Shiga inhibitor = inhibitors of Shiga toxin in Vero cells; AID 2315; 290,000 compounds, 9.2% hits; inhibition, % at 38.7 µM; Vero cells, Shiga toxin protein synthesis inhibition reporter; in the data active = inhibition mostly above about 28%, no sharp cut-off; inactive = mostly below about 43%; also: 0% is about no effect
LmPK inh = blocks Leishmania mexicana pyruvate kinase activity; purified LmPK, Kinase-Glo ATP luminescence, 1 h; Potency, µM (doses to about 57.5 µM), inactives show at the top dose activity change, negative = inhibition, actives largely listed as inhibitors; 290,000 compounds, 0.37% hits; AID 1721; also: potency is read from the fitted curve at half-maximal effect; % is scaled to controls: 0 for no effect and ±100 for the full control effect
Target sequence (Q27686 whole entry, looked up): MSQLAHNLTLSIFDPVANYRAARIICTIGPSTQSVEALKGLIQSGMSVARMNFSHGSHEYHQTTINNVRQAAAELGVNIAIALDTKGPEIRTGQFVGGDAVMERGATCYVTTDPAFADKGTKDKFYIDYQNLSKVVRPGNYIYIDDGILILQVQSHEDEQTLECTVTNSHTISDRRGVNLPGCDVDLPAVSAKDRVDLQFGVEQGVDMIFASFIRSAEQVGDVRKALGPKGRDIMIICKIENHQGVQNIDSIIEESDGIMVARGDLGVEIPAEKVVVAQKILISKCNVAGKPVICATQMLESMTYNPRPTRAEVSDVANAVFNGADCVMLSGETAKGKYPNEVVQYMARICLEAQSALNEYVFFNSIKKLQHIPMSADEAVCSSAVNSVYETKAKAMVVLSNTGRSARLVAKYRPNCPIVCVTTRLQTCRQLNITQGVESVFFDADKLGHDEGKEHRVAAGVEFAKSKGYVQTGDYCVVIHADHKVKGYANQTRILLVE
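Purified LmPK (0.1 nM) converted ADP (0.1 mM) to ATP with PEP (0.5 mM) in imidazole buffer pH 7.2 with KCl and MgCl2, 1 h at room temperature. ATP was read by Kinase-Glo luminescence; data normalized to uninhibited and no-enzyme controls.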
Cycloheximide cs = counter-screen hit for Shiga toxin inhibitors, cycloheximide; cell reporter, cycloheximide protein synthesis inhibition counterscreen; max response, %; 300,000 compounds, 12% hits; in the data active = max response mostly above about 13%, no sharp cut-off; inactive = mostly below about 14%; also: read at 38.3 µM for the half of the compounds with a filed dose; 0% is about no effect
Pf growth 96h = P. falciparum growth inhibition at 96 hour, primary screen for plastid delayed-death inhibitors. AID 504834. Potency, µM (highest dose often 28.7 µM), without a hit: at the top dose activity change, negative = inhibition, hits mostly inhibitors. 320,000 compounds, 6.9% hits. P. falciparum luciferase reporter growth, 96 h; also: potency is read from the fitted curve at half-maximal effect; % is scaled to controls: 0 for no effect and ±100 for the full control effect
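P. falciparum expressing integrated firefly luciferase grown in erythrocytes (2% hematocrit, 0.05% parasitemia final) with compounds for 96 hours at 37 C, 5% CO2. Growth inhibition read as loss of luminescence after adding luciferase detection reagent.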
Starred values were filed as active, the others as inactive; u = inconclusive; x = no result shown; [ ] = another dose, or the depositor's remark. Unless noted, calls follow the shape of the dose curve; as a rule, active = well fitted inhibition curve with a large enough effect; inconclusive = small, poorly fitted or top-dose-only effect, or another doubt; inactive = no such curve, though single readings can be large or run the other way.

SMILES	Pf growth 48h	Shiga inhibitor	LmPK inh	Cycloheximide cs	Pf growth 96h
Cc1cccc2c1OCC/C2=N\NC(=O)COc1ccccc1Cl	310%	63*	0%	21*	87%
c1cc[n+](CCCC[n+]2ccccc2)cc1	-7%	10	-8%	3	46%
O=[N+]([O-])c1cc(C(F)(F)F)ccc1Sc1ccc2ccccc2n1	40%	19	0%	8	81%
CCC(Oc1ccccc1)C(=O)Nc1ncc([N+](=O)[O-])s1 (configuration not stated)	31%	12	16%	2	u
O=C(NC1CCCCC1)c1cc(N2C(=O)CCC2=O)ccc1Cl	27%	19	12%	-6	u
O=C(/C=C/Nc1ccccc1)c1ccc(Cl)cc1Cl	257%	98*	-12%	42*	271%
c1ccc(-c2csc3ncnc(N4CCc5ccccc5C4)c23)cc1	12µM*	14	3%	2	12µM*
Cc1ccc(-n2c(N)c(C(=O)Nc3c(C)n(C)n(-c4ccccc4)c3=O)c3nc4ccccc4nc32)cc1	9.3µM*	-8	-5%	-3	u
CCC(=O)Nc1ccccc1C(=O)OCC(=O)c1ccc2ccccc2c1	13%	12	11%	11	x
CCn1nnc(NC(=O)COc2ccc([N+](=O)[O-])cc2)n1	6%	23	-2%	19*	21%
Cn1c(=NC(=O)CCl)sc2ccccc21	u	46	-5%	28*	5.2µM*
CCCCCOc1ccc(NC(=O)C(=O)NCCCn2ccnc2)cc1	-11%	-24	-3%	-2	x
COCCCNC(=O)c1cccn2c(=O)c3cc4ccccc4cc3nc12	69%	84*	2%	69*	55%
Cn1c(N)c(-c2ccccc2)c2ccc([N+](=O)[O-])cc2c1=O	u	-3	0%	-2	1%
O=C(Nc1ccc(N2CCCC2)cc1)c1ccc(Br)o1	u	71*	-28%	58*	u
COc1ccccc1Nc1nc(N)nc(CSC(=S)N2CCN(c3ccccc3)CC2)n1	u	21	-8%	18	u
CC(C)(C)NC(=O)c1cc([N+](=O)[O-])ccc1N1CCCCC1	u	-11	-1%	-2	u
Brc1cccc(Cn2c(-c3cncs3)nc3ccccc32)c1	10µM*	32*	7%	12	8.3µM*
COc1ccc(OCC(=O)N2c3ccccc3CCc3ccccc32)cc1	u	-11	1%	1	270%
CCCC(=O)Nc1sc(C)c(C)c1C#N	19%	25	-1%	-5	24%
O=c1[nH]c(N2CCCCC2)nc2ncn(Cc3ccccc3)c12	-23%	3	-8%	-3	u
O=C(NCCN1CCc2ccccc2C1)Nc1ccc([N+](=O)[O-])cc1	u	-11	12%	6	u
CCOC(=O)C1(Cc2cccc(OC)c2)CCCN(S(=O)(=O)CC)C1 (configuration not stated)	-7%	6	0%	1	u
O=C(/C=C/c1ccccc1)Nc1scc(-c2ccccc2)c1C(=O)O	24%	59*	-11%	30*	u
CCOC(=O)c1c(C)[nH]c(C)c1C(=O)CSc1nc2ccccc2c(=O)n1-c1ccc(C)cc1	u	-5	-4%	5	u
SMILES	Pf growth 48h	Shiga inhibitor	LmPK inh	Cycloheximide cs	Pf growth 96h
Cc1cc(C)nc(NC(=O)/C=C/c2ccc(Cl)cc2Cl)c1	49%	81*	-2%	41*	68%
CCC(Cc1ccccc1)NC(=O)CCNS(=O)(=O)c1cc(Br)cnc1N (configuration not stated)	-22%	-5	0%	-2	-1%
Cc1cc(C)n(-c2nc(SCCN(C)C)c3c4c(sc3n2)CCCC4)n1	u	25	0%	-2	12µM*
Cc1ccc(NC(=O)C2C3C=CC4(O3)C2C(=O)N(CCCN2CCCCC2)C4C(=O)NC2CCCCC2)cc1C (configuration not stated)	-6%	3	-2%	-5	-17%
Cc1nn(C)c(C)c1CN(C)S(=O)(=O)c1ccc(F)cc1	6%	-4	4%	-3	-10%
O=C(C1CC1)N1CCc2cc(Br)cc(S(=O)(=O)NCc3ccco3)c21	-22%	53*	6%	28*	40%
COc1cc(OC)c2c(c1C(CCN1CCOCC1)c1ccc(N(C)C)cc1)OC(=O)CC2c1ccc(N(C)C)cc1 (configuration not stated)	10µM*	-8	5%	2	u
Clc1ccccc1Cn1nnc(-c2ccccc2)n1	u	105*	2%	53*	27%
Cc1cccc(NC(=S)NCc2cccn2C)c1	x	17	6%	9	12µM*
CC(NC(=O)c1ccncc1)C(c1cccs1)N1CCOCC1 (configuration not stated)	9%	16	2%	-4	-6%
C[C@H](NC(=O)OC(C)(C)C)C(=O)NCC1CCC(C(=O)N[C@@H](Cc2ccccc2)C(=O)O)CC1 (some centres not stated)	x	1	-9%	1	-9%
CC1(C)Cc2c(sc3nc(SCC(=O)N4CCOCC4)nc(N)c23)CO1	-6%	1	-3%	7	u
Cn1c(C(=O)NC2CCCCC2)cc2sccc21	70%	50	0%	29*	x
COCCC(=O)N1CCCC(C(=O)c2ccc(C(F)(F)F)cc2)C1 (configuration not stated)	-1%	7	0%	-1	13µM*
CCc1cc(=O)oc2c3c(cc(OCC(=O)NCc4ccncc4)c12)OC(C)(C)CC3	10µM*	-3	-5%	-1	u
O=C(NC12CC3CC(CC(C3)C1)C2)c1ccc(N2CCNCC2)c([N+](=O)[O-])c1	5.2µM*	-10	-3%	-3	u
Cc1nnc(NC(=O)Nc2cccc(Cl)c2)s1	u	80*	-2%	51*	-23%
Cc1csc(NC(=O)Nc2cccc(Cl)c2)n1	9%	86*	6%	30*	x
CCCCN(CC)CCCNC(=S)Nc1ccc2nc3n(c(=O)c2c1)CCCCC3	1%	-8	-2%	-1	-5%
Cc1ccc2nc(N3CCC(C(=O)O)CC3)nc(-c3ccccc3)c2c1	12%	-9	4%	-7	15%
Nn1c(SCC(=O)NC2CCCc3ccccc32)nnc1-c1ccc(Cl)cc1Cl (configuration not stated)	-25%	-2	1%	0	u
Cn1c(SCc2ccc(Cl)cc2)nnc1-c1ccc2nonc2c1	-19%	-3	-2%	-3	-1%
COc1ccc(CCN2C(=O)c3cccc4cccc(c34)C2=O)cc1OC	4%	11	3%	11	u
CC1CCN(C(=S)Nc2ccc(SC(F)F)cc2)CC1	107%	64*	1%	59*	217%
